These results are taken from PubChem BioAssay (NCI).

Structures are written as SMILES. The panel holds about 83,000 compounds, 20% with a hit somewhere; the sample as a whole holds those more often.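 Treatment: one concentration, 48 hours, 96-well format. Scoring: percent growth, with anything below 10 considered active.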 A number with no mark means an inactive call. Activity calls are given as the source filed them.

Some test systems named below: SK-MEL-2 melanoma; EKVX NSCLC; SN12C renal; UO-31 renal; TK-10 renal; ACHN renal; CAKI-1 renal; A498 renal; CCRF-CEM leukemia; MOLT-4 leukemia.
What all share (assay): NCI-60 one-dose screen, 48 h (100 = growth as untreated, 0 = no growth, -100 = all killed)
Conditions in all cases: 10 µM unless noted

In the case of `CCN1C(=O)N(CC)C2C1NN=c1s/c(=C\c3ccc(Cl)cc3Cl)c(=O)n12` (stereo not given), the growth in the assay on SK-MEL-2 melanoma was 45.7%; in the assay with EKVX NSCLC, 50.1%; in the assay with SN12C renal, 21.5%; in the assay with UO-31 renal, 35.9%; in the assay with TK-10 renal it was 67.7%; with ACHN renal, 26.7%. Further, the growth in the assay with CAKI-1 renal was 21.1%; in the assay with A498 renal, 16.9%; in the assay with CCRF-CEM leukemia, 9.4% (active); in the assay on MOLT-4 leukemia, 12.9%.

Regarding `O=C1/C(=C/c2ccc(Cl)cc2)COc2ccc(O)c(O)c21`, the growth with SK-MEL-2 melanoma was 69.9%; with EKVX NSCLC, 51.7%; in the assay on SN12C renal it was -51.5% (active); with UO-31 renal, -98.5% (active); in the assay with TK-10 renal it was 16.7%; in the assay with ACHN renal it was -66.3% (active). Also, the growth with CAKI-1 renal is -13.8% (active); in the assay with A498 renal it was 114%; with CCRF-CEM leukemia, 4.29% (active); in the assay on MOLT-4 leukemia it was 3.43% (active).

Take `N#CC1=C(c2ccc(Cl)cc2)Nc2c(c(-c3ccc(Cl)cc3)nn2-c2ccccc2)C12C(=O)Nc1ccc(Cl)cc12` (stereo not given): the growth in the assay with SK-MEL-2 melanoma was 74.9%; with EKVX NSCLC it was 38.8%; in the assay with SN12C renal it was 56.5%; in the assay on UO-31 renal, 23.5%; in the assay with TK-10 renal, 44.9%; in the assay with ACHN renal it was 34.6%. The growth in the assay on CAKI-1 renal was 35.8%; in the assay with A498 renal it was 51.6%; with CCRF-CEM leukemia, 35.9%; in the assay on MOLT-4 leukemia, 35.1%.

Take `C/C(Nc1ccc(Cl)c(Cl)c1)=C1\CCOC1=O`: the growth is 97% with SK-MEL-2 melanoma; 77.4% in the assay with EKVX NSCLC; 88.9% in the assay with SN12C renal; 84.3% in the assay with UO-31 renal; 104% in the assay on TK-10 renal; 79.7% with ACHN renal. Moreover, the growth is 57.7% in the assay on CAKI-1 renal, 93.5% in the assay on A498 renal, 81.5% in the assay on CCRF-CEM leukemia and 80.9% in the assay with MOLT-4 leukemia.

As for `Cc1cccnc1NC(=S)Nc1ncccc1C`, the growth in the assay with SK-MEL-2 melanoma was 103%; in the assay with EKVX NSCLC, 95.6%; in the assay with SN12C renal, 98.4%; in the assay on UO-31 renal, 108%; in the assay with TK-10 renal it was 90.1%; with ACHN renal, 109%. Besides, the growth is 70.7% in the assay with CAKI-1 renal, 115% in the assay with A498 renal, 91.4% in the assay on CCRF-CEM leukemia and 60.3% in the assay on MOLT-4 leukemia.

Regarding `COc1ccc(C(=O)C2C(c3ccc(OC)cc3)CN(C)C23C(=O)Nc2ccccc23)cc1` (stereo not given), the growth with SK-MEL-2 melanoma is 96.9%; with EKVX NSCLC, 91%; in the assay on SN12C renal it was 92.1%; in the assay with UO-31 renal, 70.3%; in the assay with TK-10 renal it was 103%; in the assay on ACHN renal, 95.5%. The growth in the assay on CAKI-1 renal is 68.2%; in the assay with A498 renal, 99.8%; in the assay with CCRF-CEM leukemia it was 97.4%; with MOLT-4 leukemia, 88.1%.

As for `CN(C)CCCC1(c2ccc(F)cc2)OCc2cc(-c3cccc4[nH]ccc34)ccc21` (stereo not given), the growth in the assay with SK-MEL-2 melanoma was 74.5%; in the assay on EKVX NSCLC it was 44.8%; in the assay on SN12C renal, 48.3%; with UO-31 renal it was -9.8% (active); in the assay with TK-10 renal, 58.5%; in the assay on ACHN renal it was 9.24% (active). The growth with CAKI-1 renal was 6.71% (active); with A498 renal, 72%; in the assay on CCRF-CEM leukemia, 16%; with MOLT-4 leukemia, -8.64% (active).

Consider `Cc1ccc(Cl)cc1Nc1nc(C(F)(F)F)ccc1C(=O)N/N=C/c1cccnc1`, for which the growth in the assay on SK-MEL-2 melanoma was -5.85% (active); in the assay on EKVX NSCLC, 12.7%; in the assay on SN12C renal, 36.4%; in the assay on UO-31 renal it was 15%; in the assay with TK-10 renal, 24.3%; with ACHN renal it was 10.2%. Besides, the growth in the assay with CAKI-1 renal was 14.3%; in the assay with A498 renal, 34%; with CCRF-CEM leukemia, 10.6%; with MOLT-4 leukemia, 3.8% (active).

As for `CCO/C=N/C1=C(C#N)C(c2ccc(OC)cc2)c2sc3c(F)cccc3c2O1` (stereo not given), the growth is 33.3% in the assay on SK-MEL-2 melanoma; 49.4% with EKVX NSCLC; 39.6% in the assay on SN12C renal; 38.1% in the assay with UO-31 renal; 51.8% with TK-10 renal; 48.1% with ACHN renal. The growth is 25.2% in the assay on CAKI-1 renal, 21.7% with A498 renal, 12.2% in the assay on CCRF-CEM leukemia and 24.5% in the assay on MOLT-4 leukemia.

For the molecule `Cc1ccc(Sc2oc(-c3ccc(C)cc3)nc2[P+](c2ccccc2)(c2ccccc2)c2ccccc2)cc1`, the growth in the assay with SK-MEL-2 melanoma is -36% (active); with EKVX NSCLC it was 6.65% (active); in the assay with SN12C renal, 3.64% (active); in the assay with UO-31 renal it was -22.3% (active); in the assay on TK-10 renal, 22.7%; in the assay with ACHN renal it was -6.75% (active). The growth in the assay with CAKI-1 renal was -23.2% (active); with A498 renal it was -40.5% (active); in the assay on CCRF-CEM leukemia, -2.03% (active); in the assay with MOLT-4 leukemia it was -25.9% (active).

In the case of `CSc1nc2sc3c(c2c(=O)n1-c1ccc([N+](=O)[O-])cc1)CCCCC3`, the growth in the assay with SK-MEL-2 melanoma was 101%; with EKVX NSCLC, 85.7%; with SN12C renal, 88.3%; in the assay on UO-31 renal, 90.8%; in the assay on TK-10 renal, 92.9%; with ACHN renal, 67.5%. Further, the growth in the assay with CAKI-1 renal is 71%; in the assay with A498 renal, 80.2%; in the assay on CCRF-CEM leukemia it was 93.3%; with MOLT-4 leukemia, 93.3%.

Consider `CCOC(=O)c1cc(C(=O)c2cc(OC)c(OC)c(OC)c2)n2ccc(-c3ccncc3)cc12`, for which the growth in the assay on SK-MEL-2 melanoma is 86.5%; in the assay with EKVX NSCLC, 101%; in the assay with SN12C renal, 97.8%; in the assay with UO-31 renal it was 70.3%; with TK-10 renal, 100%; with ACHN renal it was 99.8%. Also, the growth is 84.5% in the assay on CAKI-1 renal, 85.6% in the assay on A498 renal, 90% in the assay on CCRF-CEM leukemia and 115% with MOLT-4 leukemia.

Turning to `O=C(Nc1ncc(Cc2ccc(Cl)c(C(F)(F)F)c2)s1)c1ccc2nnsc2c1`, the growth with SK-MEL-2 melanoma was 47.5%; with EKVX NSCLC, 39.4%; in the assay on SN12C renal, 58.2%; in the assay with UO-31 renal, 40.9%; in the assay on TK-10 renal, 48.3%; in the assay on ACHN renal, 43.7%. Besides, the growth in the assay with CAKI-1 renal is 28.1%; with A498 renal, 82%; in the assay on CCRF-CEM leukemia, 45.5%; in the assay with MOLT-4 leukemia, 30.9%.
